High-throughput results as filed in PubChem.
BCLXL inh: Bcl-xL (human) inhibition; GST-Bcl-xL / FITC-Bim BH3 peptide fluorescence polarization; AID 2129; Q07817; actives 0.7% (n = 320,000); inhibition, % at 10.9 µM;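 active means inhibition above the mean of all tested compounds plus 3 SD, cutoff set per campaign, cut at about 30% in these data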;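 further: 0% = DMSO wells and 100% = unlabeled Bim-BH3 peptide competitor; inhibitors lower millipolarization by displacing the labeled peptide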
MCL1 BIM primary: MCL1-BIM-BH3 interaction inhibition (human). Q07820. GST-MCL1 / FITC-Bim-BH3 fluorescence polarization. inhibition, % at 10.9 µM. actives 0.68% (n = 320,000). AID 2057;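 active means inhibition above the mean inhibition of all tested compounds plus 3 SD, set per campaign, cut at about 40% in these data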;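 further: 0% = DMSO wells and 100% = unlabeled Bim-BH3 peptide control; higher means more loss of mP so more displacement of Bim peptide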
MEX-5 binding: C. elegans MEX-5 TCR-2 RNA binding activity; Q9XUB2; MEX-5/FITC-TCR2 RNA binding, fluorescence polarization; stronger effect = lower value; activity score (negative = inhibition of binding), % at 10 µM; actives 0.38% (n = 300,000);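 active means inhibition past about -25% in most replicates, and total fluorescence under double the plate's negative control median, limit read from the data; inconclusive means replicates evenly split on the limit, or fluorescence at least double controls; inactive means too little inhibition in most replicates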;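 further: 0% = DMSO and -100% = 5 µM competing unlabeled TCR2 RNA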
E coli Lon inh: E. coli protease La inhibition. P0A9M0. purified E. coli Lon protease, fluorescence polarization. inhibition, % at 7.94 µM. actives 0.42% (n = 360,000); in the data active means inhibition above about 13%, passing the limit was not always enough;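 further: 0% = enzyme with probe and DMSO and 100% = no enzyme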
EBV gp42 block: EBV gp42 inhibition; AID 1085; inhibition, % (tested at 21.74 µM); Q1HVG2; actives 0.42% (n = 220,000); Fluorescence polarization binding assay, mP read-out; in the data active means inhibition above about 50%
GLD-1 TGE inh: GLD-1-TGE RNA interaction inhibition (C. elegans); purified GLD-1 + fluorescein TGE RNA, fluorescence polarization; inhibition, % at 5.96 µM; actives 0.44% (n = 320,000); AID 2280;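 active means percent inhibition above a per-plate cutoff, the plate mean of test compounds plus 3 SD, cut at about 30% in these data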;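 further: 0% = DMSO wells with GLD-1 and probe and 100% = wells lacking GLD-1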
The depositor's hits bear a star; ? = inconclusive; . = no result shown. Compounds with a hit are over-represented: about 1.5% of the library has one in this group of screens.

SMILES	BCLXL inh	MCL1 BIM primary	MEX-5 binding	E coli Lon inh	EBV gp42 block	GLD-1 TGE inh
CC(C=CC(O)=C1C(=O)CNC1=O)=C[C@@H](C)C1OC2(C)OC(C(=O)C3O[C@@]32C)C1C (some centres not stated)	.	.	.	5	.	.
Cn1c(-c2ccc(C=O)s2)nc2c3ccccc3c3ccccc3c21	4	-10	47	-27	94*	-8
O=C(NCc1cccc(C(F)(F)F)c1)c1cccc2c1C(=O)c1ccc(N3CCC(Cc4ccccc4)CC3)cc1S2(=O)=O	.	.	.	-132	.	128*
CC1=CN2C(=N)/C(=C/c3ccc([N+](=O)[O-])o3)C(=O)N=C2S1	35*	31	0	-187	4	12
O=C(O)c1ccc2c(c1)NC(=O)C(N1CCCC1)S2 (configuration not stated)	32*	41*	-12	-10	33	26
CCN(CC)S(=O)(=O)c1ccc(C(=O)OCCN2C(=O)c3cccc4c(N5CCOCC5)ccc(c34)C2=O)cc1	23	14	?	2	133*	13
COc1ccc(Br)cc1C1=CC(=O)C[C@H](c2ccc(F)cc2)C1	.	.	.	4	.	.
O=C(Nc1cccc(Cl)c1N1CCOCC1)c1ccc(Br)o1	5	5	3	7	.	2
CN(C)c1ccc(/C=N/NC(=O)c2ccccn2)cc1	-1	4	15	-3	-23	8
Cc1ccc(NC(=O)CSC2=NN3CCCC(=O)N=C3S2)cc1Cl	2	-1	1	-5	.	1
CN(C)[C@@H]1C(=O)C(C(=O)NCN2CCCC2)=C(O)[C@@]2(O)C(=O)C3=C(O)c4c(O)cccc4[C@@](C)(O)C3CC12 (some centres not stated)	.	.	.	.	71*	.
COc1ccc(C(C#N)=Cc2ccc(OC)c(OC)c2)cc1	.	.	.	-4	.	.
CCCSCCCNC(=O)CC1Oc2ccccc2NC1=O (configuration not stated)	2	-1	-1	8	68*	-2
CC1(OC(=O)C2CCCC2)C(=O)C=C2C=C3CCCCN3C=C2C1=O (configuration not stated)	32*	47*	-8	22	-12	18
CCN(CC)C(=O)[C@H]1CC(CC(=O)NCc2ccc(OC)c(OC)c2)C(=O)N2CCc3c([nH]c4ccc(OC)cc34)[C@]12C (some centres not stated)	.	.	.	-3	.	.
CCOc1ccc2[nH]c(C)c(CN3CCOCC3)c(=O)c2c1	8	4	-8	4	-14	6
COc1ccc(C2=CC3=C(Br)C(=O)C(C)(O)C(=O)C3=CO2)cc1 (configuration not stated)	23	18	-7	7	-1	9
O=C(C[C@H]1C/C=C\CC[C@@H](Cc2ccc(F)cc2)C(=O)OC[C@H]2CCCN2C1=O)N[C@@H](CO)Cc1ccccc1	.	.	.	-10	.	1
CCC(=O)c1cn(CC(=O)Nc2ccc(C)cc2)c2ccccc12	3	-8	2	-2	.	-7
CC1CCCC(C)N1C(=O)CSc1nnnn1-c1cccc2c1CCCC2 (configuration not stated)	1	-1	-4	-3	-10	55*
CC(C)OCCCn1c(=NC(=O)c2ccncc2)c(C#N)cc2c(=O)n3ccccc3nc21	34*	37	-5	-3	44	17
Cc1ccc(S(=O)(=O)C(C#N)c2nc3ccccc3nc2N2CC(C)OC(C)C2)cc1C (configuration not stated)	11	9	-59*	-12	-9	6
COc1ccccc1C(=O)N(C)c1nnc(-c2ccccc2)s1	0	-10	-1	-2	.	-11
O=C(Nc1cccc(C(F)(F)F)c1)C1CCN(S(=O)(=O)c2cccnc2)CC1	4	-3	-1	-2	.	8
CN(CC(=O)Nc1ccc(F)cc1)C(=O)COC(=O)c1ccc(-c2ccccc2)cc1	1	-4	-1	9	.	4
SMILES	BCLXL inh	MCL1 BIM primary	MEX-5 binding	E coli Lon inh	EBV gp42 block	GLD-1 TGE inh
COC(=O)c1cc2c(-c3ccccc3)c(C)c3ccccn3c-2c1C(=O)OC	47*	43*	-4	1	65*	63*
COC(=O)c1ccccc1NC1=C/C(=N\S(=O)(=O)c2ccc(C(=O)O)cc2)c2ccccc2C1=O	40*	45*	-4	-7	.	15
O=C(NCc1ccc(F)cc1)c1ccc(CS(=O)Cc2ccccc2Cl)o1 (configuration not stated)	-2	5	0	-2	.	1
CCOC(=O)/C=c1\s/c(=C\c2ccc3cc(OC)ccc3c2)c(=O)n1CC(=O)NCc1ccc2c(c1)OCO2	7	3	-31*	-5	-42	3
COc1ccc(CC(=O)Nc2cc(C)ccc2O)cc1OC	5	2	-1	7	-1	8
CCOC(=O)COn1c(=O)c(-c2cc3ccccc3o2)[n+]([O-])c2ccccc21	18	7	-37*	8	28	16
CCCCOc1ccc(C2NC(=O)NC(C)=C2C(C)=O)cc1OCC (configuration not stated)	4	2	0	1	-7	10
O=C(NCc1cc(C(F)(F)F)ccc1Cl)c1cccc2c1C(=O)c1ccc(N3CCCCC3)cc1S2(=O)=O	.	.	.	-26	.	76*
Cc1ccc(C2=CC(c3ccc(C)cc3)n3ncnc3N2)cc1 (configuration not stated)	19	20	-1	9	.	27
Cc1ccc2c(ccc[n+]2CC(=O)c2ccccc2)c1	24	20	-3	-2	13	-20
Cc1ccc(/C=C2\CCC3=C2OC(N)=C(C#N)C3c2ccc(C)cc2)cc1 (configuration not stated)	-23	-53	-7	-353	58*	-69
Cc1cnc(C(=O)OC(C)C(=O)Nc2cccc3ccccc23)cn1 (configuration not stated)	0	0	-4	-8	.	9
COc1ccc(C2CCCN2CC(O)COc2ccccc2C(C)C)cc1 (configuration not stated)	-4	-1	8	2	.	-7
CN(C)/C(=N\S(=O)(=O)c1ccc(Cl)cc1)c1ccc(F)cc1	-1	-1	2	-8	.	3
Cc1ccc(Cl)cc1NC(=O)C1CCCN1S(=O)(=O)c1ccc(-c2ccc(=O)[nH]n2)s1 (configuration not stated)	-5	-3	3	5	.	-3
O=C(NCCS(=O)(=O)NC1CCCCC1)c1ccc2c(c1)OCO2	-1	-8	1	1	.	-1
CCN1C(=O)/C(=C\c2ccc(-c3ccc([N+](=O)[O-])cc3OC)o2)SC1=Nc1cccc(C(=O)O)c1	.	.	-7	-3	81*	.
Cc1ccc(C2NC(=O)c3c(sc4c3CCN(C)C4)N2)o1 (configuration not stated)	40*	37	-10	-4	-5	5
Oc1oc(-c2ccccc2)nc1C=Nc1cccc2ccccc12	2	-5	-2	-7	75*	1
CN(c1ncc(C(F)(F)F)cc1Cl)N1C(=O)C2ONC3(C(=O)CC(C)(C)CC3=O)C2C1=O (configuration not stated)	3	6	-16	15	-12	15
Cn1cnnc1Sc1nc2ccccc2nc1NS(=O)(=O)c1ccccc1	23	18	-2	7	-7	27
CCC(=O)N1CCN(c2ccc(NC(=O)COc3ccc(CC)cc3)cc2)CC1	-3	-1	-2	-5	.	4
COc1ccccc1C(=O)NCC(=O)NCC1(N2CCCCC2)CCCCC1	-4	0	-2	0	.	2
COc1ccc(/C=C2\C(=O)NC(=S)N2C(=O)c2ccc(C)cc2)cc1	-29	-53	-26*	-71	-25	-24
